# Values joined by “and” are separate entries in the source; they are usually repeats but may differ in a detail not shown here. Identical values can stand only once. Results filed as inconclusive are left out. Where a call stands in place of a potency, no number is given. Active and inactive are the calls of the source. The call rests on the fitted dose curve; in most records, active means well fitted cell-killing curve with a large enough effect in the repeat runs; inconclusive means weak or mixed curves; inactive means no such curve, though single readings can be large or run the other way.
# Test: qHTS assay to identify small molecule antagonists of the androgen receptor (AR) signaling pathway - cell viability counter screen (AID 743033; further: nearly all actives have a fitted effect of over 45% in size)
# Settings: AR-bla HEK293 viability, CellTiter-Glo luminescence, 16 h; series mostly up to 58.5 µM
# Source text: National Center for Advancing Translational Sciences [NCATS]
# NIH Chemical Genomics Center [NCGC]
# U.S. Environmental Protection Agency [EPA]
# National Institutes of Environmental Health Sciences [NIEHS]
# National Toxicology Program [NTP]
# U.S. Food and Drug Administration [FDA]
# Androgen receptor (AR), a nuclear hormone receptor, plays a critical role in AR-dependent prostate cancer and other androgen related diseases. Endocrine disrupting chemicals (EDCs) and their interactions with steroid hormone receptors like AR may cause disruption of normal endocrine function as well as interfere with metabolic homeostasis, reproduction, developmental and behavioral functions. To identify the compounds that inhibit AR signaling, GeneBLAzer AR-UAS-bla-GripTite cell line (Invitrogen, Carlsbad, CA, USA) containing a beta-lactamase reporter gene under control of an Upstream Activator Sequence (UAS) stably integrated into HEK293 cells was used to screen the Tox21 10K compound library. The cytotoxicity of the Tox21 compound library against the AR-bla cell line was tested in parallel by measuring the cell viability using CellTiter-Glo assay in the same wells.
# Tox21 Assay Protocol Summary:
# AR-bla cells were dispensed at 2,000 cells/5 uL of assay medium per well into black wall/clear-bottom 1536-well plates using a Multidrop Combi (ThermoFisher Scientific, Waltham, MA) dispenser. After the assay plates were incubated at a 37C and 5% CO2 for 4 hr, 23 nL of compounds dissolved in DMSO, positive controls or DMSO only was transferred to the assay plate by a Pintool station (Kalypsys, San Diego, CA), followed by addition of 1 uL of agonist (R1881) in culture medium using a Bioraptr Flying Reagent Dispenser (FRD) workstation (Beckman Coulter, Indianapolis, IN, USA). The plates were incubated at a 37C and 5% CO2 for 16 h. After 1 uL of LiveBLAzerTM B/G FRET substrate was added using a Bioraptr FRD, the plates were incubated at room temperature for 2 h and fluorescence intensity was measured by an Envision plate reader (PerkinElmer, Shelton, CT). For cell viability readout that measures cytotoxicity, 4 ul/well of CellTiter-Glo reagent was added into the assay plates using a Bioraptr FRD. After 30 min incubation at room temperature, the luminescence intensity in the plates was measured using a ViewLux (PerkinElmer) plate reader.
# Potency means the concentration at half of the fitted maximal effect.
row,SMILES,Potency
1,C#CC(C)(O)CC (stereo not given),inactive
2,CNC(=O)Oc1ccccc1C(=O)Nc1ccccc1,inactive
3,CN1C(=O)CC(=O)N(c2ccccc2)c2cc(Cl)ccc21,inactive
4,CC(=O)Oc1ccc2c3c1O[C@H]1[C@@H](OC(C)=O)C=C[C@H]4[C@@H](C2)N(C)CC[C@@]341,inactive
5,COC(COC(N)=O)C1=C(N2CC2)C(=O)C(C)=C(N2CC2)C1=O (stereo not given),inactive
6,O[C@H]1[C@H]2[C@H](O)CCCN2C[C@H]1O,inactive
7,CN1CSC(=S)N(C)C1,5.47 µM (active) and 3.46 µM (active)
8,CC(=O)[C@H]1CC[C@H]2[C@@H]3CC[C@@H]4C[C@H](O)CC[C@]4(C)[C@H]3CC[C@]12C,inactive
9,CCCCCN(C)CCC(O)(P(=O)(O)O)P(=O)(O)O,inactive
10,O=S(=O)(O)c1cc(O)ccc1O,inactive
11,O=C1C=C2C=C[C@@H]3C[C@@]2(O1)[C@H]1CCCCN31,inactive
12,O=C1C(I)=CC(=C(c2cc(I)c(O)c(I)c2)c2ccccc2C(=O)O)C=C1I,inactive
13,CCCCNCC(O)c1ccc(O)cc1 (stereo not given),inactive
14,C/C=C(\CC)C(=O)NC(N)=O,inactive
15,CCN1C[C@]2(COC)[C@H](O)C[C@H](OC)[C@@]34[C@@H]5C[C@@]6(O)[C@H](OC(=O)c7ccccc7)[C@@H]5[C@@](OC(C)=O)([C@@H]([C@H](OC)[C@H]23)[C@@H]14)[C@@H](O)[C@@H]6OC,inactive
16,C[C@@H](CO)NC(=O)[C@@H]1C=C2c3cccc4[nH]cc(c34)C[C@H]2N(C)C1,inactive
17,C[C@]12CC[C@H](O)C[C@H]1CC[C@@H]1[C@@H]2CC[C@]2(C)[C@@H](c3ccc(=O)oc3)C[C@H]3O[C@]132,1.34 µM (active)
18,COc1ccc2c3c1O[C@H]1[C@@H](O)C=C[C@H]4[C@@H](C2)NCC[C@@]341,inactive
19,O=C1CCCCC1CN1CCCCC1 (stereo not given),inactive
20,O=C(OCCN1CCCCC1)C(O)(c1ccccc1)c1ccccc1,inactive

row,SMILES,Potency
1,O=C(C[C@@H]1NCCC[C@H]1O)Cn1cnc2cc(Br)c(Cl)cc2c1=O,inactive
2,O=C1CN=C(c2ccccc2)c2cc(Cl)ccc2N1,inactive
3,c1csc(C2(N3CCCCC3)CCCCC2)c1,inactive
4,CCCCCc1cc(O)c2c(c1)OC(C)(C)c1ccc(C)cc1-2,inactive
5,CCCCNC(C)(C)[P+](=O)O,inactive
6,CC(C)[C@H]1C(=O)N2CCC[C@H]2[C@]2(O)O[C@](NC(=O)[C@@H]3C[C@@H]4c5cccc6[nH]cc(c56)C[C@H]4N(C)C3)(C(C)C)C(=O)N12,inactive
7,C[C@]12CC[C@H](OS(=O)(=O)O)CC1=CC[C@@H]1[C@@H]2CC[C@]2(C)C(=O)CC[C@@H]12,inactive
8,Oc1ccc2c3c1O[C@H]1[C@@H](O)C=C[C@H]4[C@H](C2)NCC[C@@]341,inactive
9,CC(N)Cc1ccc2c(c1)OCO2 (stereo not given),inactive
10,CC(=O)OCC(=O)[C@H]1CC[C@H]2[C@@H]3CC[C@H]4C[C@H](O)CC[C@]4(C)[C@H]3C(=O)C[C@]12C,inactive
11,Cc1ccccc1-n1c(CF)nc2ccc(N)cc2c1=O,inactive
12,C[C@]12CC[C@H]3[C@@H](CCC4=C(Cl)C(=O)CC[C@@]43C)[C@@H]1CC[C@@H]2O,inactive
13,c1ccccc1,inactive
14,O=C1CCO1,inactive
15,c1ccc(C2(c3ccccc3)CC2C2=NCCN2)cc1 (stereo not given),inactive
16,NC1=NC(=O)N2CC12 (stereo not given),inactive
17,CCCN1CCC[C@H](c2cccc(O)c2)C1,inactive
18,CC(=O)O[C@H]1C[C@H](O[C@H]2[C@@H](O)C[C@H](O[C@H]3[C@@H](O)C[C@H](O[C@H]4CC[C@@]5(C)[C@H](CC[C@@H]6[C@@H]5C[C@@H](O)[C@]5(C)[C@@H](C7=CC(=O)OC7)CC[C@]65O)C4)O[C@@H]3C)O[C@@H]2C)O[C@H](C)[C@H]1O[C@@H]1O[C@H](CO)[C@@H](O)[C@H](O)[C@H]1O,0.0756 µM (active)
19,COC(=O)[C@]12CCC(C)(C)C[C@H]1[C@H]1C(=O)C=C3[C@@]4(C)C=C(C#N)C(=O)C(C)(C)[C@@H]4CC[C@@]3(C)[C@]1(C)CC2,4.25 µM (active)
20,CN=C1CN(O)C(c2ccccc2)=c2cc(Cl)ccc2=N1,inactive

# From PubChem BioAssay (Tox21)
